# TDP1 inh: qHTS Assay for Inhibitors of Tyrosyl-DNA Phosphodiesterase (TDP1). Tyrosyl-DNA phosphodiesterase 1 (Homo sapiens), Q9NUW8. recombinant TDP1, AlphaScreen DNA substrate cleavage. Potency, µM (top dose mostly 130 µM), most hits filed as inhibitors. 350,000 tested, 0.28% active. AID 485290, 2010; further: nearly all actives have a fitted effect of over 40% in size
# Target sequence (Q9NUW8 whole entry, looked up): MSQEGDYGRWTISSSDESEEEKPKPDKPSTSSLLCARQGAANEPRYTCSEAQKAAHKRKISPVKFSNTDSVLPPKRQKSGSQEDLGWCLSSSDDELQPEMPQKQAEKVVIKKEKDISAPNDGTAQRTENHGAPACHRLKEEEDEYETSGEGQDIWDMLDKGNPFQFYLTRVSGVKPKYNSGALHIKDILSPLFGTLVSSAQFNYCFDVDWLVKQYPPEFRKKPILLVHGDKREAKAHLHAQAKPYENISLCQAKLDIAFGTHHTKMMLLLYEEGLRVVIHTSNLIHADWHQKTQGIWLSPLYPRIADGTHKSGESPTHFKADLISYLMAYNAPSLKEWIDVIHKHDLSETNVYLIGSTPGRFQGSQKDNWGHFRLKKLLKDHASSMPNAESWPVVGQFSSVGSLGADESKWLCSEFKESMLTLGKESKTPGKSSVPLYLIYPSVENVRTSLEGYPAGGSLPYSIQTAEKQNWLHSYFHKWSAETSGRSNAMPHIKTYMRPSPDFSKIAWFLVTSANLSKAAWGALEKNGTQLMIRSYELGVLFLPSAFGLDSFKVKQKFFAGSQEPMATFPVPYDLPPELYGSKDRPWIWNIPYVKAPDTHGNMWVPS
#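 AlphaScreen read-out: signal falls as enzyme removes the 3' tyrosine-FITC from a 5'-biotinylated DNA oligo (15 nM, 5 min, RT). Enzyme was E. coli-made recombinant Tdp1 at 1 nM, exposed to compound for 15 min beforehand; beads 10 ug/ml, 10 min.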
# TDP1 cell CPT: qHTS for Inhibitors of human tyrosyl-DNA phosphodiesterase 1 (TDP1): qHTS in cells in presence of CPT; chicken DT40 Tdp1-/-;hTDP1 cells + 20 nM CPT, ATP luminescence, 48 h; AID 686979, 2013; 420,000 tested, 12% active; Potency, µM (highest dose often 46.2 µM), hits mostly inhibitors; further: nearly all actives have a fitted effect of over 55% in size
#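 Chicken DT40 Tdp1-/- cells complemented with human TDP1, 400 cells/well, exposed to compounds plus 20 nM camptothecin for at least 48 h at 37 C; viability read as ATP content by CellTiter-Glo luminescence.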
# RORgamma inh: qHTS for inhibitors of ROR gamma transcriptional activity | Nuclear receptor ROR-gamma (Mus musculus), P51450 | Drosophila S2 Gal4-RORgamma UAS-luciferase reporter, 20 h | Potency, µM (titrated, usually from 53.6 µM), hits mostly inhibitors | 310,000 tested, 5.4% active; further: nearly all actives have a fitted effect of over 60% in size
#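 Read-out: Photinus luciferase luminescence; inhibitors lower reporter signal. Insect Schneider cells with Gal4-ROR gamma fusion under metallothionein promoter, UAS reporter; 700 uM final copper sulfate induction, 20 hr, ambient temperature.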
# TDP1 cell noCPT: qHTS for Inhibitors of human tyrosyl-DNA phosphodiesterase 1 (TDP1): qHTS in cells in absence of CPT | Potency, µM (doses to about 46.2 µM), usual class: inhibitors | AID 686978, 2013 | DT40 Tdp1-/- hTDP1 cells, no CPT, ATP luminescence, 48 h | 420,000 tested, 15% active; further: nearly all actives have a fitted effect of over 55% in size
#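 Chicken DT40 Tdp1-/- cells stably complemented with human TDP1 were seeded at 400 cells/well with DMSO in place of 20 nM camptothecin. After compound pinning, cells grew at least 48 hr at 37 °C; viability read by CellTiter-Glo luminescence.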
# VP16 counter: VP16 counterscreen qHTS for inhibitors of ROR gamma transcriptional activity; Drosophila S2 Gal4-VP16 UAS-luciferase, luminescence, 20 h; Potency, µM (highest dose often 53.6 µM), most hits filed as inhibitors; 310,000 tested, 3.5% active; AID 2546, 2010;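 further: Gal4-VP16 expression switched on by copper sulfate through the metallothionein promoter; nearly all actives have a fitted effect of over 50% in size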
# A number is an active result; - = inactive; ? = inconclusive; . = no result given; [ ] = dose if it differs, or a comment. In the library only some 19% were active in any assay of this set; here they are far more common. The call rests on the fitted dose curve; in most records, active means well fitted curve in the direction sought with a large enough effect; inconclusive means small, poorly fitted or top-dose-only effect, or another doubt; inactive means no such curve, though single readings can be large; an effect the other way counts as inactive or inconclusive.
SMILES,TDP1 inh,TDP1 cell CPT,RORgamma inh,TDP1 cell noCPT,VP16 counter
COCCn1c(SCc2cccc([N+](=O)[O-])c2)nc2ccccc2c1=O,.,?,?,?,-
c1ccc(OCCCCN2CCOCC2)cc1,-,-,-,-,-
CCC(=O)N=c1sc2c(OC)ccc(OC)c2n1C,.,-,.,-,.
Cc1ccc(C(c2c(C)n(C)n(-c3ccccc3)c2=O)c2c(C)n(C)n(-c3ccccc3)c2=O)s1,-,-,4.47µM,?,7.08µM
CC(=O)Nc1ccc(OCC(=O)c2ccc(C)cc2C)cc1,-,-,-,?,-
CCN(CC)CCN(C(=O)c1ccco1)c1nc2cc(C)cc(C)c2s1,-,?,.,23µM,.
CCN(CC)S(=O)(=O)c1cccc(C(=O)Nc2ccc(Cl)cn2)c1,-,?,?,?,?
O=S(=O)(c1ccc(Cl)cc1)c1nnn2c1nc(NCc1cccs1)c1sccc12,-,?,.,23µM,.
COCCCN(Cc1cc(OC)c(OC)c(OC)c1)C(=S)Nc1cccc(Cl)c1,.,?,.,9.2µM,.
Nc1nnc(SCC(=O)Nc2ccc(Cl)cc2)s1,-,-,.,-,.
Cc1cccc(N2C(=O)CC(Sc3ccccc3C(=O)O)C2=O)c1 (centres undefined),-,?,?,?,5µM
O=C(NCCC1=CCCCC1)c1ccc(F)c(S(=O)(=O)N2CCOCC2)c1,-,-,?,?,-
COc1nc(NCCN2CCOCC2)nc(Nc2ccccc2)n1,-,-,-,-,-
CCC(=O)N1CCc2cc(S(=O)(=O)NCCc3ccc(S(N)(=O)=O)cc3)ccc21,-,-,-,-,-
COc1ccc(C)cc1NC(=O)CN1CCN(c2ccccc2F)CC1,-,?,-,13µM,-
CC1(C(=O)Nc2cccc3cccnc23)CCN1Cc1csc2ccccc12 (centres undefined),.,-,.,-,.
COc1cc(C(=O)N2CCCN(c3nc4cc(C)ccc4cc3C#N)CC2)cc(OC)c1OC,-,21µM,-,?,-
Cc1ccc(Nc2nc(-c3ccc(S(=O)(=O)N4CCOCC4)cc3)cs2)cc1Cl,-,4.6µM,?,6.5µM,?
CCOC(=O)Cc1csc(NC(=O)CSc2nnnn2-c2ccc(CC)cc2)n1,-,-,?,-,?
Cc1ccccc1CS(=O)(=O)Cc1ccc(C(=O)NCc2ccc(F)cc2)o1,-,?,.,16µM,.
Cc1onc(-c2ccccc2Cl)c1C(=O)N(C)Cc1ccccc1,.,?,-,?,-
O=C(OCC(=O)N(C1CCCCC1)C1CCCCC1)c1ccco1,-,?,-,-,-
CN(Cc1ccc(F)cc1)C(=O)c1cc(COc2ccc(-n3cncn3)cc2)on1,-,23µM,?,16µM,-
COc1ccc2sc(-c3ccc(N(C)C)cc3)c(C#CCCO)c2c1,-,?,.,16µM,.
CSc1nnc2c(n1)OC(C1CC=C(C)CC1)Nc1ccccc1-2 (centres undefined),-,.,-,.,-
SMILES,TDP1 inh,TDP1 cell CPT,RORgamma inh,TDP1 cell noCPT,VP16 counter
CCOC(=O)c1c2n(c3ccc(OC(C)=O)cc13)CCC2,-,-,-,?,-
S=c1[nH]ncn1NCc1ccc(Cl)cc1Cl,-,-,6.3µM,-,?
CCCCn1c(SCc2ccc(C(=O)OC)o2)nc2cc(S(N)(=O)=O)ccc21,-,3.26µM,-,9.2µM,10µM
CCOC(=O)c1[nH]c2ccc(OC)cc2c1NC(=O)c1cccc(OC)c1,-,23µM,-,?,-
NC(=O)N/N=C1\c2ccccc2-c2c(C(N)=O)cccc21,.,-,-,-,-
CN1C(=O)Cc2cc(S(=O)(=O)CCC(=O)Nc3ccccc3)ccc21,-,-,.,-,.
Cc1cccc(Oc2cc(NC(=O)c3ccccc3)cc([N+](=O)[O-])c2)c1,-,?,?,?,-
C/C(=N\NC(=O)c1ccccc1)c1ccc(C)c([N+](=O)[O-])c1,-,?,-,?,?
CCn1c(C)nc2cc(C(=O)N/N=C/c3cccc(OC)c3O)ccc21,-,?,0.32µM,?,0.71µM
COc1ccc(OCCn2c(NC(=O)c3ccco3)nc3ccccc32)cc1,-,18µM,2.2µM,23µM,2.8µM
COc1cccc(OC)c1-c1cc(CCCc2cc(-c3c(OC)cccc3OC)nc3ccccc23)c2ccccc2n1,.,?,.,13µM,.
CC(=O)c1ccc(NC(=O)CN2c3cccc4cccc(c34)S2(=O)=O)cc1,-,-,.,?,.
Cc1cc(C)c(S(=O)(=O)Nc2ccncc2)cc1C,-,-,?,-,-
CN(CC(=O)Nc1ccc(Cl)c(C(F)(F)F)c1)C(=O)CCCNC(=O)c1ccc(Cl)cc1,-,21µM,.,15µM,.
COc1ccc(CN2CCN(c3ccccn3)CC2)c(OC)c1C,-,?,-,13µM,-
CCN(CC)CCCN=C1N[C@@H](c2ccccc2)C(C(=O)OC)=C(C)N1CC,.,-,-,-,-
Cc1cc(C)c(/C=C/c2onc(C)c2S(=O)(=O)N2CCC(C(=O)NCC(C)c3ccccc3)CC2)c(C)c1 (centres undefined),-,23.1µM,.,14.6µM,.
COc1cc(/C=N/NC(=O)CCC(=O)Nc2ccc(F)cc2)ccc1O,.,-,-,-,-
Cc1cc(NC(=O)NC(=O)c2ccccc2NC(=O)CN)ccc1Oc1ncc(Br)cn1,.,0.82µM,.,0.58µM,.
COc1cc(/C=C(\C#N)c2nc3ccccc3n2C)cc(OC)c1OC,-[12.3 µM],29.1µM,.,11.6µM,.
COC(=O)c1c(NC(=O)COc2ccc(Cl)cc2)sc2c1CC(C)(C)NC2(C)C,-,2.9µM,-,3.7µM,?
O=C(O)CNS(=O)(=O)c1ccc(Br)s1,-,-,-,-,-
COc1ccc(N=CC2=C(O)c3ccccc3C2=O)c(OC)c1,-,?,4µM,18µM,4µM
COc1ccc(Br)cc1/C=N/NC(=O)Cn1nnnc1N,-,?,-,?,-
Cc1c(O)ccc(/C=N/Nc2nc(-c3cccnc3)nc3ccccc23)c1O,-,5.2µM,4.5µM,3.7µM,18µM
CC(C)c1ccc(NC(=O)c2cc(S(=O)(=O)NCC3COc4ccccc4O3)ccc2F)cc1 (centres undefined),-,23µM,?,18µM,?
CN1C(=O)N(C)C(NC(=O)Nc2ccccc2)C1NC(=O)Nc1ccccc1 (centres undefined),-,-,-,-,-
O=C(c1cn(Cc2ccccc2)nc1-c1cccnc1)N1CCN(Cc2c(F)cccc2Cl)CC1,-,?,.,29µM,.

# Screens (PubChem BioAssay)
